# Source: PubChem (National Center for Advancing Translational Sciences (NCATS))
# TRPML1 inh = qHTS for Inhibitors of the Human Mucolipin Transient Receptor Potential 1 (TRPML1); Mucolipin-1 (Homo sapiens), Q9GZU1; TRPML1-inducible cells, Ca2+ dye fluorescence, FDSS; stronger effect = lower value; inhibition of EC80 agonist-evoked calcium signal; activity change, negative = inhibition, % (test concentration not listed); 0.02% of 390,000 active; in the data active = activity change below about -50%; inconclusive = between about -30% and that limit;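 note: stimulus is agonist 54-4 at its EC80 concentration; % is set by controls: 0 for no effect and ±100 for the full control effect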
#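 Tet-induced TRPML1-DL cells loaded with Ca8 no-wash calcium dye were read kinetically on FDSS. Compound addition was followed by EC80 agonist 54-4 (4 uM final); inhibition was read over 110 s.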
# TRPV1 agonist = HTS Assay for Compounds that Act as Agonists of the Vanilloid Receptor 1 | Transient receptor potential cation channel subfamily V member 1 (Homo sapiens), Q8NER1 | TRPV1-expressing cells, Fluo-8 calcium influx, agonist mode | activation, % at 8.33 µM | 0.19% of 320,000 active | AID 540275, 2011; in the data active = activation above about 80%; inconclusive = between about 30% and that limit; note: 0% is about no effect
#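 TRPV1-expressing cells were cultured overnight at 35.5C and loaded with Fluo-8 calcium dye for 40 to 90 min at room temperature. After a 10 s baseline, compound was added and calcium influx was read kinetically for 3 min (ex 480/em 520 nm).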
# TRPV1 PAM = HTS Assay for Compounds that Act as Potentiators of the Vanilloid Receptor 1. TRPV1-expressing cells, Fluo-8 calcium influx, capsaicin EC20 potentiation. potentiation, % at 8.33 µM. Transient receptor potential cation channel subfamily V member 1 (Homo sapiens), Q8NER1. 0.02% of 320,000 active; in the data active = potentiation above about 80%; inconclusive = between about 30% and that limit; note: 0% is about no effect
#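 Fluo-8 calcium influx in TRPV1-expressing cells, kinetic read (ex 480/em 520 nm). Compound added and read 3 min for agonist activity, followed by capsaicin at EC20 final and 2 min further read for enhancement.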
# TRHR agonist = qHTS for Small Molecule Agonists and Allosteric Enhancers of Human TRH Receptor: Primary Screen for Agonists; AID 493084, 2011; TRHR cells, calcium flux fluo-8, FDSS agonist mode; activation, % at 2 µM; 0.18% of 360,000 active; Thyrotropin-releasing hormone receptor (Homo sapiens), P34981; in the data active = activation above about 30%; note: 0% is about no effect
# Target sequence (P34981 whole entry, looked up): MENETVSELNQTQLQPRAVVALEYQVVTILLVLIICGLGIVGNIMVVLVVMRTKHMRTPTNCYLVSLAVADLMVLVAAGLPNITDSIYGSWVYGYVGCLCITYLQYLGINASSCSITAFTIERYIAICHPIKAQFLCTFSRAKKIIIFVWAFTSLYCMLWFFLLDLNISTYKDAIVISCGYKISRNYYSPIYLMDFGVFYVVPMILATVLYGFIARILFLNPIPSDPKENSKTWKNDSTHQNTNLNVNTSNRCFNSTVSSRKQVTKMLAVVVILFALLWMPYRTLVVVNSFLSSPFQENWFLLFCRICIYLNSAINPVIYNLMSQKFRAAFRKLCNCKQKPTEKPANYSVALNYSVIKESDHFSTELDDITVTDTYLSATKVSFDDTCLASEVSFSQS
#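 Agonist-mode FDSS calcium read (Ex 480/Em 530, 1 s cycles) in 1536-well TRHR cells with fluo-8 dye, after 10-cycle baseline and 23 nL compound addition; TRH at EC20 (10 nM final) added afterwards for the enhancer phase.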
# TRHR PAM = qHTS for Small Molecule Agonists and Allosteric Enhancers of Human TRH Receptor: Primary Screen for Enhancers; Thyrotropin-releasing hormone receptor (Homo sapiens), P34981; TRHR cells, fluo-8 calcium fluorescence, EC20 TRH enhancement; enhancement, % at 2 µM; 0.66% of 360,000 active; AID 493056, 2011; in the data active = enhancement above about 30%; note: 0% is about no effect
#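 Enhancer read-out: after compound pinning and an initial kinetic agonist-mode read, an EC20 of TRH (10 nM final) was injected and fluo-8 calcium signal (Ex 480/Em 530) followed at 1 s/cycle for 100 cycles in TRHR-expressing cells.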
# TRPML1 agonist = qHTS for Agonists of the Human Mucolipin Transient Receptor Potential 1 (TRPML1). Mucolipin-1 (Homo sapiens), Q9GZU1. TRPML1-expressing cells, Ca2+ dye fluorescence, FDSS. activation, % (concentration not given with the values). 0.12% of 410,000 active. AID 624414, 2012; in the data active = activation above about 50%; inconclusive = mostly about 30% to 49%; note: 0% is about no effect
#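 Tet-induced TRPML1-DL cells, 1,500 per well, cultured overnight, were loaded with a no-wash Ca2+ dye for 45–90 min. Calcium fluorescence was recorded on the FDSS for 110 s after compound addition, before the EC80 agonist (4 uM 54-4) was added.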
# An asterisk follows results filed as active; ? = inconclusive; . = no result shown. Shown are actives, neighbours in structure and some others; about 0.99% of the full set was active somewhere.
SMILES,TRPML1 inh,TRPV1 agonist,TRPV1 PAM,TRHR agonist,TRHR PAM,TRPML1 agonist
CC[N+](C)(C)c1ccc(/C=C/c2ccnc3ccccc23)cc1,.,.,.,.,.,0
COc1cc(C(=O)NCc2ccccc2)ccc1OC(F)F,-10,26,-20,-1,4,3
COc1cc(OC)cc(-c2cc3nc(C)c(CCC(=O)Nc4ccc(F)c(Cl)c4)c(C)n3n2)c1,-12,.,.,0,-2,0
COC(CN(C)C(=O)c1cn(C)c2ccc(S(=O)(=O)N(C)C3CCCCC3)cc2c1=O)OC,0,1,21,0,31*,1
O=C(Cc1ccc(F)cc1)N1CCC(c2nc3c(nnn3Cc3ccc(F)cc3)c(=O)[nH]2)CC1,-14,.,.,0,1,0
CSCCC(NC(=O)c1ccco1)C(=O)OC(C)C(=O)NC(=O)NC1CCCCC1 (configuration not stated),-14,19,?,52*,-2,?
COc1cc(CN2c3ccc(Br)cc3C(=O)CS2(=O)=O)cc(OC)c1,.,.,.,.,.,0
COc1cc2ncnc(NCc3ccccc3)c2cc1OC,7,-1,-16,0,-1,-1
CCn1cc(S(=O)(=O)c2ccccc2)c(=O)c2cc(F)c(N3CCCCCC3)cc21,-3,.,.,1,4,0
COc1cccc(Nc2nnc(-c3cc4ccc(O)cc4oc3=O)s2)c1,-9,.,.,70*,5,?
Cc1cccc(C)c1N1CCN(C(=O)N2CCOCC2)CC1,-4,80*,-20,1,2,0
CCc1ccccc1OCc1nc2ccc(S(=O)(=O)N3CCOCC3)cc2[nH]1,9,?,-20,-1,33*,1
O=C(Nc1ccc2c(c1)CCC2)c1cccc(F)c1,10,97*,-17,6,-9,0
O=C(Nc1ccc(F)c(Cl)c1)C1CCN(c2ncccn2)CC1,-1,.,.,-2,2,-1
CCOc1ccc(NC(=O)Cc2c(O)c3ccccc3[nH]c2=O)cc1,25,-1,24,0,7,0
CC(C)(C)NNC(=S)Nc1cccc(C(F)(F)F)c1,2,23,-7,0,32*,1
Cc1ccc(NC(=O)c2oc3ccccc3c2NC(=O)C2CC2)cc1,-6,?,9,0,-3,1
COc1cc(-c2oc3ccc(C)cc3c(=O)c2O)cc(OC)c1OC,12,.,.,9,-2,4
COc1ccc(C(=O)Nc2cc3c4c(c2)CC(=O)N4CCC3)cc1,?,1,-15,0,3,55*
Nc1cccc(N2C(=O)c3cccc4c(N)ccc(c34)C2=O)c1,-23,26,-6,127*,13,55*
CCCCN(C)C1=CC2=CC(=C(C#N)C#N)CCC2CC1 (configuration not stated),-64*,101*,-2,261*,-9,125*
CCc1ccc(C2=NN(C(=O)OC)C(O)(C(F)(F)F)C2)cc1 (configuration not stated),-2,27,-25,0,-2,1
CCCN(CCC)C(C)C(=O)NCC1(c2ccccc2)CCCC1 (configuration not stated),?,?,-32,9,-10,107*
CCc1cc(=O)oc2cc(O[C@@H]3O[C@H](CO)[C@@H](O)[C@H](O)[C@H]3O)c(Cl)cc12,8,0,8,1,33*,1
CCOC(=O)/C(=C/c1ccc(N2CCC(c3ccccc3)=N2)cc1)C(C)=O,5,19,-7,46*,-1,?
SMILES,TRPML1 inh,TRPV1 agonist,TRPV1 PAM,TRHR agonist,TRHR PAM,TRPML1 agonist
O=C(C[n+]1ccccc1Cl)c1cccc([N+](=O)[O-])c1,.,.,.,.,.,0
CC(C)/C=C1\CC/C(=C\c2ccc(N(C)C)cc2)C1=O,-24,?,3,94*,18,64*
CC(Sc1nnc(-c2cccnc2)n1N)C(=O)N1CCOCC1 (configuration not stated),-17,-2,-1,0,-4,0
CSCc1ccc(C(=O)N2CCCC(Nc3ccc(F)cc3)C2)o1 (configuration not stated),9,84*,1,-2,-8,-1
CC(C)OC(=O)c1c2c(n3ccccc13)C(=O)c1ccccc1C2=O,-9,24,8,75*,2,21
CC(C)(C)c1ccc(OCCCN2CCCC2)cc1,33,-4,2,0,38*,1
CC(C)(C)OC(=O)n1cc(/C=N/NC(=O)c2ccco2)c2ccccc21,17,?,-2,-1,31*,-1
CC1CCCC(NC(=O)COC(=O)c2ccccc2Sc2ccccc2C#N)C1C (configuration not stated),-9,2,-6,0,30*,1
CCOC(=O)c1[nH]c(C)c(C(=O)NCc2ccc(C)cc2)c1C,6,19,7,0,7,0
CN(C)/C=N/c1cc(=O)[nH]c(=O)n1CC1CC1,-5,0,2,0,-1,0
COc1cc(Cl)c(C)cc1NC(=O)c1cnc(N2CCCCC2)c2ccccc12,-15,.,.,0,0,69*
O=C(C1CC1)N1CCN(c2nc3ccc(F)cc3s2)CC1,-14,.,.,0,-3,2
Cc1ccccc1C(=O)Nc1nnc(-c2ccc(C(C)(C)C)cc2)s1,7,-3,83*,0,12,1
O=C(CNC(=O)c1ccccc1)NC1(C(=O)NC2CCCC2)CCCCC1,6,-1,-11,0,-5,-1
Cc1ncoc1C(=O)N1CCCC(CCC(=O)NCc2ccc(F)c(F)c2)C1 (configuration not stated),11,2,2,0,-2,0
Cc1ccc2c(=O)cc(C(=O)Nc3c(C)n(C)n(-c4ccccc4)c3=O)oc2c1C,25,.,.,0,-6,0
S=C(NCCc1c[nH]c2ccccc12)NC1CC1,-9,0,16,0,32*,0
COC(=O)c1ccc(C(=O)OC)c(NC(=O)CN(C)Cc2cccc(Cl)c2Cl)c1,0,?,-18,0,19,2
COc1ccc(-c2cc3nc(C)c(CCC(=O)Nc4cccc(C(F)(F)F)c4)c(C)n3n2)c(OC)c1,-17,.,.,0,32*,-1
O=C(c1ccco1)N1CCCC(Nc2ccc3c(c2)OCCO3)C1 (configuration not stated),33,?,-25,0,-2,1
